The source of these data is the supplement of paper PMC10849652.

About 8,800 targets were measured; listed, in parts, are those with a hit and a random draw of the rest. About 0.5% of all pairs of compound and target were hits.

Chain of UniProt P42684 (P42684 whole entry, looked up): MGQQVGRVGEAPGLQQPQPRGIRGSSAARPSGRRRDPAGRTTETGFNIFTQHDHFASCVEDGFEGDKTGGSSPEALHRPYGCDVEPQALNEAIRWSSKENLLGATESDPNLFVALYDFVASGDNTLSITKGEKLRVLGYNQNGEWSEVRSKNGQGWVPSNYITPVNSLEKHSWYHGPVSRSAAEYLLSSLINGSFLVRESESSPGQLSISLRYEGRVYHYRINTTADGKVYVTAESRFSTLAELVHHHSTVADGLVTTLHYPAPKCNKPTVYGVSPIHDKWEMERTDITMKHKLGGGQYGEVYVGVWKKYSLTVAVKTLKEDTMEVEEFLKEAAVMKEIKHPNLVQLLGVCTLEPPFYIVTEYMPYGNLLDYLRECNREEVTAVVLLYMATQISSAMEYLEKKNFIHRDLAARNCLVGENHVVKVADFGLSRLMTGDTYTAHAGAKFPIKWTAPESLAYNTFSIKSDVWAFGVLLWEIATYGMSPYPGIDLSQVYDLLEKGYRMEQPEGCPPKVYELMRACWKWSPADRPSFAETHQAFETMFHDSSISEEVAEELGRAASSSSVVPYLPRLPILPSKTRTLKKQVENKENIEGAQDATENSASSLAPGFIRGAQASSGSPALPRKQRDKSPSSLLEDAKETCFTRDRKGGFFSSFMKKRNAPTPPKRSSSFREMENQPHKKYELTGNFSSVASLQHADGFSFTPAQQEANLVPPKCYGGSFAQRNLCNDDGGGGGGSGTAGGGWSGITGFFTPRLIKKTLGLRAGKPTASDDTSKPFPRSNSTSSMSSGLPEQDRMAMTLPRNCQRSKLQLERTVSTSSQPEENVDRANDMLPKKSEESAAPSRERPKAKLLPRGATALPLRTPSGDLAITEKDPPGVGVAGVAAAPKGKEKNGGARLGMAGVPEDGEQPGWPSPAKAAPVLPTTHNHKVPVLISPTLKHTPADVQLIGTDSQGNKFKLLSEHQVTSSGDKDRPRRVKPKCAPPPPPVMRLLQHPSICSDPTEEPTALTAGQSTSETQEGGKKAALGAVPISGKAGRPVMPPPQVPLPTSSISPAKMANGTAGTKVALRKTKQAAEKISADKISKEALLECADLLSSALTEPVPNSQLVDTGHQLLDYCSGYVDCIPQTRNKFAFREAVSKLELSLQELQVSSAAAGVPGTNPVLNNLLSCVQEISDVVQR
Chain of UniProt Q9UHB7 (Q9UHB7 whole entry, looked up): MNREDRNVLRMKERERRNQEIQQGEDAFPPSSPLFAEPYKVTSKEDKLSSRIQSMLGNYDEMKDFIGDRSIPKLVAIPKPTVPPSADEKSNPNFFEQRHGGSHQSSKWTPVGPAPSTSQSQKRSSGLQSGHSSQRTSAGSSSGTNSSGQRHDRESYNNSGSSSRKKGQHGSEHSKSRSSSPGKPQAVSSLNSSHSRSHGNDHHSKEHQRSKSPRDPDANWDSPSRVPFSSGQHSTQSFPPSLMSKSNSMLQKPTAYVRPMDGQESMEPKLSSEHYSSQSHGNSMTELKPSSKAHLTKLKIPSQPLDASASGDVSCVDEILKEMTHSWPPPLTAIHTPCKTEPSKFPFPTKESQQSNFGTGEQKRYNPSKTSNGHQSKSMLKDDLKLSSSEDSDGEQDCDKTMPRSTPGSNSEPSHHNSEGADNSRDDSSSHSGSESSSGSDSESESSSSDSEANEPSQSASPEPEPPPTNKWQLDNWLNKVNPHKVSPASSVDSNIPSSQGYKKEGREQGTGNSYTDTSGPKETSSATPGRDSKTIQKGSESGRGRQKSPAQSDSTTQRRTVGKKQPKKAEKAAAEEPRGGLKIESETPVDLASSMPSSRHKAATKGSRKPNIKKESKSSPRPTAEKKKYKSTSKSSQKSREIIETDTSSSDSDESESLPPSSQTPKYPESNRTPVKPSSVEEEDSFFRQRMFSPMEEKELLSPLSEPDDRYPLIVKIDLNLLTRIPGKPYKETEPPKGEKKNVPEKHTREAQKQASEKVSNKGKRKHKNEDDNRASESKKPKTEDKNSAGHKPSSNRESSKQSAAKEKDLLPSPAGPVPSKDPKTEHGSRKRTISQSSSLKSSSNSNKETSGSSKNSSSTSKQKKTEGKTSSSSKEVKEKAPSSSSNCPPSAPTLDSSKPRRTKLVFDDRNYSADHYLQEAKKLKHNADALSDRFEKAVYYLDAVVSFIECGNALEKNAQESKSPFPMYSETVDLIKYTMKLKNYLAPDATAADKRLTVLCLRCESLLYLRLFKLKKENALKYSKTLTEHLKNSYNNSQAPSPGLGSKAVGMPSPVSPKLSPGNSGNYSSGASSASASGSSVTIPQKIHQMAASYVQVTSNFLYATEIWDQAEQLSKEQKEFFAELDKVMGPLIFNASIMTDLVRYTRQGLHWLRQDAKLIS
Chain of UniProt P40616 (P40616 whole entry, looked up): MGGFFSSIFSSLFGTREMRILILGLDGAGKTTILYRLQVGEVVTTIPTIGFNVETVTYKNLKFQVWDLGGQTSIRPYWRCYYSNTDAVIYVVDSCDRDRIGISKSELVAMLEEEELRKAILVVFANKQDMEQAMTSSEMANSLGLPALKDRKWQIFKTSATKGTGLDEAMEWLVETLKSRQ
Chain of UniProt P53396 (P53396 whole entry, looked up): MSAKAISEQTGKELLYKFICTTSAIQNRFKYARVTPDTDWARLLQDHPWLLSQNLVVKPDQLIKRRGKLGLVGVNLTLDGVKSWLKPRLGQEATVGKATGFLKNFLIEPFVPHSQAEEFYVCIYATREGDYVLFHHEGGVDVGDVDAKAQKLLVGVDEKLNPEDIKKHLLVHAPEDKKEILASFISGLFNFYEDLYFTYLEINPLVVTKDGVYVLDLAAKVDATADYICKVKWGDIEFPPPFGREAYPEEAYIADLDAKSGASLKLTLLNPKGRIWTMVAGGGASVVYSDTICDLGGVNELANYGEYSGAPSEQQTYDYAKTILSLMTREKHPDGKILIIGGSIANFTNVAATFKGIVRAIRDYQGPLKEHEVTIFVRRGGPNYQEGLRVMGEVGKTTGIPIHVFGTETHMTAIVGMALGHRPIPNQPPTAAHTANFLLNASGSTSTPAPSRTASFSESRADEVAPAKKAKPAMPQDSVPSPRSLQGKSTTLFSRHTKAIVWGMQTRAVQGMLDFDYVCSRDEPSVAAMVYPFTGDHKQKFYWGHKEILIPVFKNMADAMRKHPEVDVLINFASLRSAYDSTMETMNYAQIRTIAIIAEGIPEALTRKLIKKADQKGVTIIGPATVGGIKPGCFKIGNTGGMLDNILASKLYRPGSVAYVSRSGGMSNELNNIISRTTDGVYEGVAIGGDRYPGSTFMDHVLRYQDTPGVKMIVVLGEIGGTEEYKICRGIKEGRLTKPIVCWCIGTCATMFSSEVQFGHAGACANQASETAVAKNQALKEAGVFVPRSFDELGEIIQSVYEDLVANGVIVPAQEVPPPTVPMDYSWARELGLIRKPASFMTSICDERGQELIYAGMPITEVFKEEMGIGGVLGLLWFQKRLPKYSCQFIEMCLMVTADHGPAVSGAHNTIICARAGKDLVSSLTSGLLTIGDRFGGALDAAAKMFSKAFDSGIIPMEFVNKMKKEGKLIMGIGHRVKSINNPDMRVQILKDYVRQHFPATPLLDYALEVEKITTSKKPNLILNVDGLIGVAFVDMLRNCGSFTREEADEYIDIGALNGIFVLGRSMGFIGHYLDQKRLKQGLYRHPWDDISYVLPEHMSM
Chain of UniProt O00116 (O00116 whole entry, looked up): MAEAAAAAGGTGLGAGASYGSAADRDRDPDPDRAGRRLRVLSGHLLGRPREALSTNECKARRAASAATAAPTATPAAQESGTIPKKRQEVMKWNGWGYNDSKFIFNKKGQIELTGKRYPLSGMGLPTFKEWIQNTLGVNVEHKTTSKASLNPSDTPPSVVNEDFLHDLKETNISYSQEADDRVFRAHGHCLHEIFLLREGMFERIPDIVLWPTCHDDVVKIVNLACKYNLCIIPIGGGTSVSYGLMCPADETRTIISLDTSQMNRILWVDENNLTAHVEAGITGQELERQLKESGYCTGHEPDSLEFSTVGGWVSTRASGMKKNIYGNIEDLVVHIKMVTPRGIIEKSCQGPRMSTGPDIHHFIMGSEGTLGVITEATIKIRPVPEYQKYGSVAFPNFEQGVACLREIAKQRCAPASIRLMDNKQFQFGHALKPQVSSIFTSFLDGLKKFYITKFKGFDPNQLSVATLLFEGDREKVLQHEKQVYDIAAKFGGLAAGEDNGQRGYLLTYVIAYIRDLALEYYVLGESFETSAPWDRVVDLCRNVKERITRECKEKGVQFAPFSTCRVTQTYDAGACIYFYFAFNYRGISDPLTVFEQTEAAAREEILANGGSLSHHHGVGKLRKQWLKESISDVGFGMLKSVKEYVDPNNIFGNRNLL
Chain of UniProt P11310 (P11310 whole entry, looked up): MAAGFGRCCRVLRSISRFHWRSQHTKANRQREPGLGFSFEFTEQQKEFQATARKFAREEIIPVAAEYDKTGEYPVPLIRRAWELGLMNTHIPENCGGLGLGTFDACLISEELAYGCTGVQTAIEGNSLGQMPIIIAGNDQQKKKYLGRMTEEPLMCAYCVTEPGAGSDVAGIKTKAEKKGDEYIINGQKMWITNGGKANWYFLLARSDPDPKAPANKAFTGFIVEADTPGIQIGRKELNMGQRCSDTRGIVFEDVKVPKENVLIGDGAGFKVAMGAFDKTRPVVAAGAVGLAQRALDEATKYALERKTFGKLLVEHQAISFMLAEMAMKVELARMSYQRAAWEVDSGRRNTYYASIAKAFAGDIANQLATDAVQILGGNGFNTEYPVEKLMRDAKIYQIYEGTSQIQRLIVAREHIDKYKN
Chain of UniProt Q9NXU5 (Q9NXU5 whole entry, looked up): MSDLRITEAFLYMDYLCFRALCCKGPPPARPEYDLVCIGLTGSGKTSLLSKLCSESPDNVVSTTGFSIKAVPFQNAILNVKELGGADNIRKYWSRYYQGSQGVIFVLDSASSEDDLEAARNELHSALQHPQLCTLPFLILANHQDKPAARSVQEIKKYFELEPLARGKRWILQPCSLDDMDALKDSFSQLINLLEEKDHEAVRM

Compound in one assay: CN1CCc2c(c3ccccc3n2Cc2ccc(C(=O)NO)cc2)C1 [Tubastatin A]
The assay can be described thus: log2 fold change, soluble protein after heating vs DMSO (PISA); higher = thermal stabilisation; K562 lysate, 10 uM; active = over 0.2 and 3.5 SD of the protein, either way, in both replicates (recomputed). An outline of the steps: (§1)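 Thermal stability, expressed as log-two fold change relative to solvent controls, is given from duplicates. Crude K562 extract in PBS pH 7.4 with 1 mM MgCl2, at 1 mg/mL protein, was treated with 10 μM compound for 30 min and heated in aliquots for 3 min across 48°C-58°C. After pooling, adjustment to 0.5% NP-40 at 4°C and centrifugation at 21,000xg for 90 min, supernatant protein was measured by TMTpro 16plex LC-MS/MS with channel sums equalised.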
In the case of ABL2 (UniProt P42684), the log2 fold change is -0.04 (inactive).
For the target AKT1 (UniProt P31749), the log2 fold change was -0.018 (inactive).
Same read-out and setting: the same measure for AFF4 (UniProt Q9UHB7): -0.086 (inactive); for ARL1 (UniProt P40616): -0.025 (inactive).
Still for that read-out and setting: the same measure for AKAP8 (UniProt O43823): -0.038 (inactive); for ACLY (UniProt P53396): 0.078 (inactive).
The same measure, in the same setting: the same measure for ACACB (UniProt O00763): -0.153 (inactive); for ARL15 (UniProt Q9NXU5): -0.002 (inactive); for ACAA1 (UniProt P09110): 0.043 (inactive).
Consider ACADM isoform 2 (UniProt P11310), for which the log2 fold change was -0.012 (inactive).
Still for that read-out and setting: the same measure for ALDH18A1 (UniProt P54886): -0.049 (inactive).
On the same count and under the same terms, the same measure for AGPS (UniProt O00116): 0.039 (inactive).

Compound in another assay: CNC(=O)C1=CC=CC=C1NC2=NC(=NC=C2Cl)NC3=C(C=C(C=C3)N4CCOCC4)OC
The assay is described as above. An outline of the steps: as §1
On to ABCF3 (UniProt Q9NUQ8), for which the log2 fold change is 0.029 (inactive).
Take AP3D1 isoform 5 (UniProt O14617): the log2 fold change is 0.018 (inactive).
The same measure, in the same setting: the same measure for APAF1 (UniProt O14727): -0.026 (inactive); for AGL (UniProt P35573): 0.014 (inactive); for ANKRD27 (UniProt Q96NW4): 0.046 (inactive).
Still for that read-out and setting: the same measure for AKR1B1 (UniProt P15121): -0.003 (inactive).
Same read-out and setting: the same measure for AFF1 isoform 2 (UniProt P51825): 0.076 (inactive).
Consider ANXA1 (UniProt P04083), for which the log2 fold change is -0.021 (inactive).
Still for that read-out and setting: the same measure for AARS2 (UniProt Q5JTZ9): -0.011 (inactive); for AKAP8L (UniProt Q9ULX6): 0.008 (inactive); for AHCYL1 (UniProt O43865): 0.051 (inactive).
As for ADRM1 (UniProt Q16186), the log2 fold change was -0.027 (inactive).
The same measure, in the same setting: the same measure for ALDH6A1 (UniProt Q02252): 0.106 (inactive).
Same read-out and setting: the same measure for ACACA isoform 4 (UniProt Q13085): -0.011 (inactive); for ASCC2 (UniProt Q9H1I8): 0.002 (inactive); for ACBD6 (UniProt Q9BR61): 0.056 (inactive).
In the case of ALG13 (UniProt Q9NP73), the log2 fold change was 0.122 (inactive).
The same measure, in the same setting: the same measure for AMD1 (UniProt P17707): 0.071 (inactive); for AK4 (UniProt P27144): -0.008 (inactive); for AIFM2 (UniProt Q9BRQ8): 0.114 (inactive).
On the same count and under the same terms, the same measure for ASB6 (UniProt Q9NWX5): -0.006 (inactive); for ABCF2 isoform 2 (UniProt Q9UG63): -0.001 (inactive); for ARGLU1 (UniProt Q9NWB6): -0.056 (inactive).
For ABL2 (UniProt P42684), the log2 fold change was 0.082 (inactive).
Take AKT1 (UniProt P31749): the log2 fold change is 0.036 (inactive).
With AFF4 (UniProt Q9UHB7), the log2 fold change is -0.046 (inactive).
Same read-out and setting: the same measure for ARL1 (UniProt P40616): 0.079 (inactive); for AKAP8 (UniProt O43823): -0.059 (inactive); for ACLY (UniProt P53396): -0.006 (inactive).
Consider ACACB (UniProt O00763), for which the log2 fold change was 0.007 (inactive).
Still for that read-out and setting: the same measure for ARL15 (UniProt Q9NXU5): -0.013 (inactive); for ACAA1 (UniProt P09110): 0.008 (inactive).
The same measure, in the same setting: the same measure for ACADM isoform 2 (UniProt P11310): 0.046 (inactive); for ALDH18A1 (UniProt P54886): 0.005 (inactive); for AGPS (UniProt O00116): -0.046 (inactive).

Compound in the next assay: CNC(=O)c1ccc(Nc2ncc(C(F)(F)F)c(NCc3nccnc3N(C)S(C)(=O)=O)n2)cc1 [defactinib]
Described as above. An outline of the steps: as §1
For the target ABCF3 (UniProt Q9NUQ8), the log2 fold change was -0.01 (inactive).
On the same count and under the same terms, the same measure for AP3D1 isoform 5 (UniProt O14617): 0.033 (inactive); for APAF1 (UniProt O14727): -0.015 (inactive); for AGL (UniProt P35573): 0.024 (inactive).
Same read-out and setting: the same measure for ANKRD27 (UniProt Q96NW4): 0.035 (inactive); for AKR1B1 (UniProt P15121): -0.01 (inactive).
On the same count and under the same terms, the same measure for AFF1 isoform 2 (UniProt P51825): 0.083 (inactive); for ANXA1 (UniProt P04083): -0.007 (inactive).
For the target AARS2 (UniProt Q5JTZ9), the log2 fold change was -0.05 (inactive).
As to AKAP8L (UniProt Q9ULX6), the log2 fold change was 0.003 (inactive).
The same measure, in the same setting: the same measure for AHCYL1 (UniProt O43865): 0.06 (inactive).
Same read-out and setting: the same measure for ADRM1 (UniProt Q16186): 0.003 (inactive); for ALDH6A1 (UniProt Q02252): 0.018 (inactive).
On the same count and under the same terms, the same measure for ACACA isoform 4 (UniProt Q13085): -0.008 (inactive).
For ASCC2 (UniProt Q9H1I8), the log2 fold change was 0 (inactive).
Same read-out and setting: the same measure for ACBD6 (UniProt Q9BR61): -0.005 (inactive).
Still for that read-out and setting: the same measure for ALG13 (UniProt Q9NP73): 0.028 (inactive).
Same read-out and setting: the same measure for AMD1 (UniProt P17707): -0.003 (inactive).
With AK4 (UniProt P27144), the log2 fold change was 0.003 (inactive).
Same read-out and setting: the same measure for AIFM2 (UniProt Q9BRQ8): 0.045 (inactive).
Regarding ASB6 (UniProt Q9NWX5), the log2 fold change was 0.019 (inactive).
The same measure, in the same setting: the same measure for ABCF2 isoform 2 (UniProt Q9UG63): -0.039 (inactive); for ARGLU1 (UniProt Q9NWB6): -0.049 (inactive).
ABL2 (UniProt P42684): the log2 fold change is 0.066 (inactive).
Consider AKT1 (UniProt P31749), for which the log2 fold change is 0.038 (inactive).
Take AFF4 (UniProt Q9UHB7): the log2 fold change is 0.077 (inactive).
On the same count and under the same terms, the same measure for ARL1 (UniProt P40616): 0.001 (inactive); for AKAP8 (UniProt O43823): -0.001 (inactive); for ACLY (UniProt P53396): -0.036 (inactive).
Same read-out and setting: the same measure for ACACB (UniProt O00763): 0.019 (inactive).
Take ARL15 (UniProt Q9NXU5): the log2 fold change is -0.013 (inactive).
On the same count and under the same terms, the same measure for ACAA1 (UniProt P09110): 0.008 (inactive); for ACADM isoform 2 (UniProt P11310): -0.01 (inactive); for ALDH18A1 (UniProt P54886): 0.006 (inactive).
For the target AGPS (UniProt O00116), the log2 fold change was -0.003 (inactive).
